Sampled rows, rich in hits. Any-hit rate of the full collection: about 2.1%.
COUP-TFII inh: NR2F2 (human) inhibition, primary screen; AID 686940; inhibition, % at 8.6 µM; HEK293T NGFI-A luciferase reporter, luminescence; P24468; actives 0.7% (n = 370,000);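 active = inhibition above a per-plate cutoff, mean inhibition of test wells between control levels plus 3 SD, cut at about 38% in these data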;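 also: cells cotransfected with COUP-TFII expression vector driving the NGFI-A reporter; 0% = median of COUP-TF2 test wells and 100% = reporter-only cells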
Target sequence (P24468 whole entry, looked up): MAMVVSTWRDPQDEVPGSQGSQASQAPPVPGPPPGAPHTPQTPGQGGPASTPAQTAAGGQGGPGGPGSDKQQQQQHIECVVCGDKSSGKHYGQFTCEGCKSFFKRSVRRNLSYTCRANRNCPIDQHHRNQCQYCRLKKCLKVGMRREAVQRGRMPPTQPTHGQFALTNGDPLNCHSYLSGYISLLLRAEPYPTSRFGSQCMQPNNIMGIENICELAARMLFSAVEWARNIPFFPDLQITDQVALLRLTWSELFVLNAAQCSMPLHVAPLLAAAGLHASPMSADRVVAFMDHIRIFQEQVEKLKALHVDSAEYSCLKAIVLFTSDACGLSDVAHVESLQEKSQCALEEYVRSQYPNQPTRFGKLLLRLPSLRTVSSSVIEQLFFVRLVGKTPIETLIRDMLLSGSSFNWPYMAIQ
aDG glyco up: alpha-DG glycosylation activation; Pro5-aDG cells, alpha-DG glycosylation AlphaScreen (IIH6); 0% Pro5, 100% B10-LARGE cell signal; activation, % at 10 µM; actives 0.22% (n = 360,000); AID 624168;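 active = activation of at least 8% versus controls, or a plate z-score of at least 8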;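 also: Pro5 are CHO cells carrying HIG-tagged alpha-DG that lacks glycosylation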
Gli-Sufu antag: blocks Gli-Sufu signaling in a luciferase reporter; Sufu-KO-LIGHT fibroblasts, Gli luciferase reporter luminescence; inhibition, % at 5 µM; actives 0.74% (n = 340,000); AID 588413;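 active = inhibition above about 55%, limit read from the data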;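 also: 0% = DMSO-treated cells and 100% = wells with medium but no cells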
HIV Env fusion: HIV envelope-mediated fusion inhibition. HeLa-JRFL Env/CEM21 cell fusion, luciferase. inhibition, % at 12.3 µM. actives 1.1% (n = 360,000);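 active = mean replicate inhibition score of at least 50 and every replicate individually at or above 50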;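 also: 0% = plate neutral controls and 100% = maraviroc near 300 nM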
GalR3 antag: blocks the human galanin receptor 3. O60755. HEK293 GalR3-CNG cAMP membrane potential fluorescence; galR3 body fused to GalR1 C-terminus. inhibition, % at 3 µM. actives 0.44% (n = 360,000);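 active = inhibition above the screen-wide average plus 3 SD, cut at about 13% in these data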;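 also: forskolin and galanin both at EC90 stimulate the cells; cAMP rise reported by CNG channel membrane potential dye signal; 0% = forskolin plus galanin with DMSO and 100% = forskolin alone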
Gli-Sufu confirm: Gli-SUFU antagonism confirmation, single concentration; shares compounds with Gli-Sufu antag; Sufu-KO-LIGHT cells, Gli luciferase reporter, luminescence; inhibition, % at 5 µM; actives 40% (n = 2,500);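 active = mean inhibition at 5 µM reaching about 45%, limit read from the data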;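 also: plate controls were DMSO-treated cells for no effect and wells lacking cells for full effect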
Gli cytotox: counter-screen for Gli-SUFU antagonists: cytotoxicity; shares compounds with Gli-Sufu antag; Sufu-KO-LIGHT cells cytotoxicity, ATP luminescence; cytotoxicity, % at 5 µM; actives 32% (n = 2,500); AID 651994;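 active = mean cytotoxicity at 5 µM above about 25%, limit read from the data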;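 also: cells exposed to compound overnight for roughly 16 to 18 hours; plate controls were DMSO wells with cells for no effect and medium without cells for full effect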
Wnt3a counter: inhibits Wnt3a reporter, counter-screen for Gli-SUFU antagonists; shares compounds with Gli-Sufu antag; Wnt-LIGHT cells, Wnt3a-driven luciferase reporter, luminescence; inhibition, % at 6.25 µM; actives 20% (n = 2,500);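 active = mean inhibition above about 25%, limit read from the data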
An asterisk follows results filed as active; ? = inconclusive; . = no result shown; [ ] = remark or other dose.

SMILES	COUP-TFII inh	aDG glyco up	Gli-Sufu antag	HIV Env fusion	GalR3 antag	Gli-Sufu confirm	Gli cytotox	Wnt3a counter
COc1ccc(NC(=O)N(C)C[C@H]2Oc3ccc(NC(=O)NC4CCCCC4)cc3CC(=O)N([C@@H](C)CO)C[C@@H]2C)cc1	.	.	.	-3[16.7 µM]	.	.	.	.
CCO[C@@H]1OC(C(=O)NCc2ccccc2)=C[C@H](C2CCCCC2)[C@H]1CCCO	11	0	16	18	-7	.	.	.
COc1ccc(S(=O)(=O)N(C)C[C@H]2Oc3ccc(N(C)C)cc3CC(=O)N([C@@H](C)CO)C[C@@H]2C)cc1	.	.	.	-12[16.7 µM]	.	.	.	.
O=C(NCCCN1CCOCC1)c1ccc2c(=O)n(Cc3ccc(Cl)cc3)c(=S)[nH]c2c1	21	0	50	7	1	23	25*	-49
CCOC(=O)C1(CCCc2ccccc2)CCN(Cc2nccn2CC)CC1	29	5	50	-4	-5	33	10	-17
Cc1ccc(S(=O)(=O)Nc2ccc3c(c2)C(=O)N([C@H](C)CO)C[C@H](C)[C@@H](CN(C)CC2CCCCC2)O3)cc1	.	.	.	6[16.7 µM]	.	.	.	.
Cc1ccc(CSc2ccc3nnc(-c4cccnc4)n3n2)cc1	-29	0	52	.	-11	14	3	-3
CCSc1nnc(C)n1-c1ccc(C(=O)O)cc1	-8	0	95*	.	4	26	-2	19
CCCCOc1ccccc1NC(=O)c1scc2c1OCCO2	20	1	56*	34	-2	15	15	-46
Cc1cccc(C(=O)Nc2ccc(N3CCN(c4ccc(C(F)(F)F)cn4)CC3)nc2)c1	9	0	11	9	5	.	.	.
O=C(N[C@@H]1C/C=C\C[C@@H](CC(=O)N(CCO)Cc2ccccc2)C(=O)N[C@@H](c2ccccc2)COC1=O)OCC1c2ccccc2-c2ccccc21	-8	0	56*	-30	-4	56*	18	-68
CCOc1cc(C(C(=O)NCC2CCCO2)N(C(=O)Cn2nnc3ccccc32)c2ccc(OC)c(OC)c2)ccc1O (stereo not given)	-14	0	57*	-3	-2	9	15	-27
O=C(C[C@@H]1C[C@@H]2c3cc(NC(=O)Nc4ccc(C(F)(F)F)cc4)ccc3O[C@@H]2[C@@H](CO)O1)NCc1cc(F)ccc1F	.	.	.	-8[16.7 µM]	.	.	.	.
C[C@H]1CN([C@@H](C)CO)C(=O)c2cc(-c3ccc(F)cc3)cnc2O[C@H]1CN(C)C(=O)c1ccc(F)cc1	.	.	.	28[16.7 µM]	.	.	.	.
FC(F)(F)c1ccc(Cl)c(CN2CCN(c3ncc(Cc4ccccc4)cn3)CC2)c1	1	.	.	-22	-5	.	.	.
COCCn1c(SCC(=O)/C=C2\N(C)c3ccccc3C2(C)C)nnc1-c1ccncc1	-1	2	59*	6	3	34	2	-35
COc1cc(CNc2ncnc3c2[nH]c2ccc(C)cc23)cc(OC)c1	33	0	31	39	-3	.	.	.
C[C@@H]1CCCCO[C@H](CN(C)C(=O)NC2CCCCC2)[C@H](C)CN([C@@H](C)CO)C(=O)c2cc(NS(C)(=O)=O)ccc2O1	.	.	.	-9[16.7 µM]	.	.	.	.
CN(C)C(=O)C[C@H]1CC[C@H]2[C@@H](COc3ccc(NC(=O)C4CCOCC4)cc3C(=O)N2C)O1	.	.	.	10[16.7 µM]	.	.	.	.
CC1CCCN(C(=O)c2ccc3c(=O)n(C4CCCC4)c(=S)[nH]c3c2)C1 (stereo not given)	-2	2	46	50	-2	.	.	.
O=C(C[C@H]1C=C[C@@H](NC(=O)C2CC2)[C@@H](CO)O1)NCC1CC1	.	.	.	2[16.7 µM]	.	.	.	.
O=C(CNC1CCCCCC1)Nc1ccccc1N1CCCCC1	5	1	11	?	-2	.	.	.
CC[C@@H]1[C@H]2CCCC(=O)N3CC[C@@H](C[C@@H]1OC(=O)NCc1ccccc1)[C@@H]23	13	0	-2	-18	-4	.	.	.
Cc1cc2cc(CNC(=O)c3ccc(C)c([N+](=O)[O-])c3)ccc2[nH]1	3	0	58*	.	.	29	26*	-62

Screening results (PubChem)
